In the supplement of paper PMC12645437, “Orthogonal IMiD-Degron Pairs Induce Selective Protein Degradation in Cells” (ACS Chemical Biology, 2025):
The full ranking holds about 8,300 sequences; the median of “log2 fold change of degron read counts, EGFP-low vs EGFP+ sorted cells (limma voom), compound-induced degradation” is about -1.1, and the highest 2% start at about 3.2. Shown is part of a subset that was picked to be rich in the highest values.

T1: CRBN, Q96SW2
T1 chain: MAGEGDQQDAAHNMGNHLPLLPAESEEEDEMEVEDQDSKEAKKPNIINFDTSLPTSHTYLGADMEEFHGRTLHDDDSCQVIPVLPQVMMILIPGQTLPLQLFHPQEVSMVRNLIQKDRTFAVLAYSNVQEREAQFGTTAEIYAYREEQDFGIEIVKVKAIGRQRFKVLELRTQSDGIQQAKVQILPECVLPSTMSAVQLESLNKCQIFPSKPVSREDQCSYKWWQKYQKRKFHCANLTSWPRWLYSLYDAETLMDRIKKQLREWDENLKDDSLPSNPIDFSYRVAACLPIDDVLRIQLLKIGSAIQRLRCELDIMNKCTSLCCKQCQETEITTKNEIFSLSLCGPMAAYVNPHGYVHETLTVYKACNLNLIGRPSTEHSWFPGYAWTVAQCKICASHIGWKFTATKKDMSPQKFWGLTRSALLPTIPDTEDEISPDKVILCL

B1: 46F_47C_49D_50Q_52G_53A_54Q_55F_67L_, Q9UKT9 (peptide)
chain: FCCDQCGAQFTQKGNLLRHIKL
B2: 46F_47W_49N_50Q_52G_53R_54S_55F_67L_, Q9UKT9 (peptide)
chain: FWCNQCGRSFTQKGNLLRHIKL
B3: 46L_47V_49E_50I_52G_53F_54D_55C_67L_, Q9UKT9 (peptide)
chain: LVCEICGFDCTQKGNLLRHIKL
B4: 46F_47D_49N_50Q_52G_53A_54F_55F_67L_, Q9UKT9 (peptide)
chain: FDCNQCGAFFTQKGNLLRHIKL
B5: 46F_47R_49D_50V_52G_53A_54L_55F_67L_, Q9UKT9 (peptide)
chain: FRCDVCGALFTQKGNLLRHIKL
B6: 46L_47N_49P_50I_52G_53F_54D_55C_67L_, Q9UKT9 (peptide)
chain: LNCPICGFDCTQKGNLLRHIKL
B7: 46F_47R_49E_50Q_52G_53A_54S_55F_67L_, Q9UKT9 (peptide)
chain: FRCEQCGASFTQKGNLLRHIKL
B8: 46L_47I_49E_50I_52G_53F_54R_55C_67L_, Q9UKT9 (peptide)
chain: LICEICGFRCTQKGNLLRHIKL
B9: 46L_47Y_49E_50I_52G_53F_54I_55C_67L_, Q9UKT9 (peptide)
chain: LYCEICGFICTQKGNLLRHIKL
B10: 46L_47E_49E_50I_52G_53F_54R_55C_67L_, Q9UKT9 (peptide)
chain: LECEICGFRCTQKGNLLRHIKL
B11: 46L_47A_49E_50I_52G_53F_54M_55C_67L_, Q9UKT9 (peptide)
chain: LACEICGFMCTQKGNLLRHIKL
B12: 46L_47K_49E_50I_52G_53F_54R_55C_67L_, Q9UKT9 (peptide)
chain: LKCEICGFRCTQKGNLLRHIKL
B13: 46L_47A_49E_50I_52G_53F_54I_55C_67L_, Q9UKT9 (peptide)
chain: LACEICGFICTQKGNLLRHIKL
B14: 46L_47F_49E_50I_52G_53F_54R_55C_67L_, Q9UKT9 (peptide)
chain: LFCEICGFRCTQKGNLLRHIKL
B15: 46L_47Y_49E_50I_52G_53F_54M_55C_67L_, Q9UKT9 (peptide)
chain: LYCEICGFMCTQKGNLLRHIKL
B16: 46L_47C_49E_50I_52G_53F_54M_55C_67L_, Q9UKT9 (peptide)
chain: LCCEICGFMCTQKGNLLRHIKL
B17: 46L_47Q_49E_50I_52G_53F_54R_55C_67L_, Q9UKT9 (peptide)
chain: LQCEICGFRCTQKGNLLRHIKL
B18: 46L_47L_49E_50I_52G_53F_54R_55C_67L_, Q9UKT9 (peptide)
chain: LLCEICGFRCTQKGNLLRHIKL
B19: 46L_47C_49E_50I_52G_53F_54I_55C_67L_, Q9UKT9 (peptide)
chain: LCCEICGFICTQKGNLLRHIKL
B20: 46F_47I_49D_50I_52G_53A_54T_55F_67L_, Q9UKT9 (peptide)
chain: FICDICGATFTQKGNLLRHIKL
B21: 46F_47K_49E_50Q_52G_53A_54P_55F_67L_, Q9UKT9 (peptide)
chain: FKCEQCGAPFTQKGNLLRHIKL
B22: 46F_47V_49N_50I_52G_53A_54C_55F_67L_, Q9UKT9 (peptide)
chain: FVCNICGACFTQKGNLLRHIKL
B23: 46F_47F_49N_50Q_52G_53R_54T_55F_67L_, Q9UKT9 (peptide)
chain: FFCNQCGRTFTQKGNLLRHIKL
B24: 46F_47C_49S_50V_52G_53H_54K_55F_67L_, Q9UKT9 (peptide)
chain: FCCSVCGHKFTQKGNLLRHIKL
B25: 46F_47W_49E_50I_52G_53H_54I_55F_67L_, Q9UKT9 (peptide)
chain: FWCEICGHIFTQKGNLLRHIKL
B26: 46F_47I_49E_50I_52G_53R_54I_55F_67L_, Q9UKT9 (peptide)
chain: FICEICGRIFTQKGNLLRHIKL
B27: 46F_47L_49E_50I_52G_53R_54A_55F_67L_, Q9UKT9 (peptide)
chain: FLCEICGRAFTQKGNLLRHIKL
B28: 46L_47R_49E_50I_52G_53F_54I_55C_67L_, Q9UKT9 (peptide)
chain: LRCEICGFICTQKGNLLRHIKL

Target: T1, CRBN, Q96SW2
Assay: log2 fold change of degron read counts, EGFP-low vs EGFP+ sorted cells (limma voom), compound-induced degradation; higher = more compound-induced degradation of the degron-EGFP fusion; degrons are variants of IKZF1/3 zinc finger 2; compound dose not given here
Settings: Jurkat, 18 h
[1] = compound: compound 19 (5-tert-butyl-thalidomide)
[2] = compound: compound 22 (5-morpholino-thalidomide)
[3] = compound: compound 33 (diphenyl IMiD analogue)
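Note: pooled lentiviral library of zinc finger degron-EGFP fusions in mCherry-positive Jurkat cells, FACS-sorted after compound exposure, with degron abundance counted by next-generation sequencing.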

Row | Sequence | log2 fold change of degron read counts [1] | log2 fold change of degron read counts [2] | log2 fold change of degron read counts [3] | log2 fold change of degron read counts (compound: thalidomide)
1 | B1 | -1.9 | -1.68 | -1.17 | -2.37
2 | B2 | -1.96 | -2.11 | -1.99 | -2.07
3 | B3 | -3.07 | -2.83 | -2.91 | -1.81
4 | B4 | -1.58 | -1.99 | -2.03 | -1.65
5 | B5 | -2.19 | -2.03 | 0.228 | -1.08
6 | B6 | -1.95 | -1.67 | -1.11 | -0.883
7 | B7 | -1.07 | -1.32 | 0.513 | -0.516
8 | B8 | 1.24 | 2.26 | 1.57 | 3.01
9 | B9 | 2.99 | 3.26 | 2.2 | 0.746
10 | B10 | 0.728 | -0.831 | 2.02 | 3.15
11 | B11 | 2.65 | 1.33 | 0.0952 | 0.132
12 | B12 | -1.07 | -2.46 | -2.5 | -0.336
13 | B13 | 1.83 | 0.461 | -0.53 | -0.408
14 | B14 | 3.71 | 3.64 | 1.36 | 2.31
15 | B15 | 3.38 | 3.27 | 2.53 | 1.05
16 | B16 | 1.12 | 1.14 | 1.45 | 1.31
17 | B17 | 1.29 | 1.55 | 1.26 | 3.58
18 | B18 | 0.785 | -1.31 | 0.385 | 2.48
19 | B19 | 0.819 | 0.557 | 1.54 | 1.05
20 | B20 | -1.39 | 0.332 | 0.735 | -0.113
21 | B21 | -1.28 | -2.18 | -2.55 | -1.19
22 | B22 | -1.18 | 0.539 | 1.63 | 1.37
23 | B23 | -2.31 | -2.17 | -2.54 | -2.59
24 | B24 | -2 | -2.26 | -2.77 | -2.04
25 | B25 | -0.453 | -0.795 | -0.246 | -0.951
26 | B26 | -1.03 | -1.63 | 0.139 | -0.162
27 | B27 | -1.9 | -2.56 | -1.36 | -1.22
28 | B28 | -0.547 | -1.4 | 0.271 | 0.795
